# Compound activity deposited in PubChem by several laboratories.
# ERa SRC1 inh = ERα–SRC-1 coactivator interaction inhibitors, primary screen, biochemical, TR-FRET, ERα LBD, estradiol-bound | TR-FRET ER-alpha LBD / SRC-1 peptide | inhibition, % at 25.6 µM | 86,000 tested, 1.7% active; in the data active means inhibition above about 50%;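 further: 0% = receptor plus peptide control and 100% = peptide only without receptor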
# MRP resist rev = reversal of MRP1-mediated doxorubicin resistance, primary screen, H69AR cells, doxorubicin co-treatment; H69AR cells + 2 uM doxorubicin, CellTiter-Glo, 72 h; differential viability (reversal), % at 10 µM; 85,000 tested, 0.04% active; AID 602, 2007;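 active means viability drop by adding the cancer drug above about 55%, with treated viability meeting a 40% cutoff, limit read from the data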;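 further: viability without doxorubicin minus viability with 2 µM doxorubicin for each compound; larger differential means the compound sensitizes cells more to doxorubicin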
# MRP1 act = H69AR viability gain despite doxorubicin, primary screen, MRP-1 activator project, H69AR cells, CellTiter-Glo | 140,000 tested, 0.61% active | viability increase, % at 10 µM | viability rescue;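 active means viability gain under doxorubicin at or above a set limit, the compound median plus 3 SD, cut at about 4.7% in these data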;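 further: MRP-1 overexpressing cells given doxorubicin 25 µM after compound pretreatment; 18-22 h compound pretreatment then 72 h with doxorubicin before readout; 0% = doxorubicin-only wells and 100% = vehicle-treated cells without doxorubicin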
# ERa coact pot = enhancers of ERα–SRC-1 coactivator binding, primary screen, biochemical, TR-FRET, ERα LBD, low estradiol. 86,000 tested, 1.3% active. Estrogen receptor (Homo sapiens), P03372. coactivator binding (% of control), % at 25.6 µM. TR-FRET ERalpha-LBD/SRC-Cy5 coactivator binding, 2 h; 100 = basal binding, no effect; in the data active means activity above about 200%;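 further: binding measured in presence of low estradiol as agonist stimulus; 0% = peptide alone without receptor and 100% = receptor with peptide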
# ERb coact inh = inhibitors of ERβ-SRC1 coactivator interaction, primary screen, biochemical, TR-FRET, ERβ LBD, SRC-1 peptide; Estrogen receptor beta (Homo sapiens), Q92731; TR-FRET ER-beta LBD / SRC1-Cy5 peptide binding; receptor agonist-loaded with 1 µM estradiol; inhibition, % at 25.6 µM; 86,000 tested, 1.3% active; AID 633, 2007;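 active means compounds whose percent inhibition of the receptor-coactivator binding signal exceeds about 50% in the single-dose screen, limit read from the data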;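 further: 0% = receptor plus peptide wells without compound and 100% = peptide-only wells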
# Target sequence (Q92731 whole entry, looked up, the tested form may be a part): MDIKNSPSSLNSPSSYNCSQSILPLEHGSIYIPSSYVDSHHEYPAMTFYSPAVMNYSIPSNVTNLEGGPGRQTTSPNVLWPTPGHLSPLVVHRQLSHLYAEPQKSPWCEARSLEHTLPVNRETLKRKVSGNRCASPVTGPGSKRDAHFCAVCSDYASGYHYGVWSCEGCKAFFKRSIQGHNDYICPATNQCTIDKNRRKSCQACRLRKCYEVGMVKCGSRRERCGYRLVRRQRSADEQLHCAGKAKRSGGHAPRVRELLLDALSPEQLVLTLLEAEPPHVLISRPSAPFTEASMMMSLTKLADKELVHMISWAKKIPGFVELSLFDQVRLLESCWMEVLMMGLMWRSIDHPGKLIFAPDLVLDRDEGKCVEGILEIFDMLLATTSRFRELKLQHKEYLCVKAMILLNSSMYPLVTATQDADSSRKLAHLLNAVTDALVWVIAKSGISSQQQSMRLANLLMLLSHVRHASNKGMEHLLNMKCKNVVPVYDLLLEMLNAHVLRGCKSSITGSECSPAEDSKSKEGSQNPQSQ
# * hit, by the source's call; · = no result given; [ ] = another dose, or the depositor's remark. Sampled rows, rich in hits. Any-hit rate of the full collection: about 2.7%.
SMILES,ERa SRC1 inh,MRP resist rev,MRP1 act,ERa coact pot,ERb coact inh
COc1cc(-c2nc(-c3cccc(C)c3)no2)cc(OC)c1OC,-6.4,-2.8,0.7,128.7,17.6
CCc1nnc(NC(=O)c2ccc(S(=O)(=O)N3CCCCCC3)cc2)s1,0.0,0.7,5.4*,86.5,1.4
FC(F)(F)c1cccnc1N1CCN(c2ncnc3nc[nH]c23)CC1,56.0*[fluorescence artefact?],15.8,-1.3,74.5,-12.8
O=C1CC(c2ccc(S(=O)(=O)NCCOc3ccccc3)cc2)CN1 (centres undefined),3.0,19.2,-0.4,123.6,57.0*
Cc1cc(SCC(=O)N2CCC(c3noc4ccc(F)cc34)CC2)nc2ccccc12,41.3,-8.7,-1.2,124.3,48.8
Cc1c(-c2ccc(F)cc2)nc(N)c(C#N)c1-c1cccs1,1.8,-10.0,-5.2,122.8,-0.5
Cc1cc(C)c(C(=O)COC(=O)CCNS(=O)(=O)c2c(Cl)cccc2Cl)cc1C,·,·,-2.0,·,·
Cc1ccccc1NC(=S)NC1CC2CCC(C1)N2Cc1ccco1 (centres undefined),·,·,-5.2,·,·
COc1ccc(-c2nc(-c3cccc(C)c3)no2)cc1OC,-29.3,-22.7,5.5*,172.6,-7.3
Cc1nnc(NC(=O)Cc2cccs2)s1,74.2*,1.7,-2.0,50.4,72.6*[fluorescence artefact?]
O=c1[nH]c(=O)n(Cc2ccco2)c2c1C(C(F)(F)F)(C(F)(F)F)N=C(CCC1CCCCC1)N2,2.4,-6.8,-3.1,105.2,3.9
Cc1nn(C(=O)c2cccs2)c(C)c1CN1C(=O)c2ccccc2C1=O,5.8,-6.4,-1.5,127.6,-12.6
Cc1nn(Cc2c(F)c(F)c(F)c(F)c2F)c(C)c1NC(=O)c1ccc(COc2ccccc2Cl)o1,·,·,1.5,·,·
O=C(NCc1ccco1)c1cc2cc3ccc(Cl)cc3nc2o1,66.5*,2.1,-3.0,182.4,55.6*
COC(=O)c1ccc(C(=O)OC)c(NC(=S)N2CCC(C)CC2)c1,·,·,-1.2,·,·
Oc1c(C=C2N=c3ccccc3=N2)sc(=S)n1C1CCCC1,·,·,-4.2,·,·
O=C(Nc1ccc(N2CCCC2)cc1)c1cccc(F)c1,33.0,-20.7,-1.6,60.0,54.8*[fluorescence artefact?]
COCCCn1c(=N)c(C(N)=S)cc2c(=O)n3cccc(C)c3nc21,68.9*[fluorescence artefact?],11.4,·,37.3,34.7
COc1ccc(OC)c(CN(CCCN2CCOCC2)S(=O)(=O)c2ccc(NC(C)=O)cc2)c1,98.9*[fluorescence artefact?],-1.6,-3.2,122.9,-4.2
CC(C)(C)c1ccc(OCCNC(=O)Cc2ccc(F)cc2)cc1,·,·,-0.3,·,·
O=C(CSc1ncnc2sc3c(c12)CCCC3)N1CCC(c2noc3ccc(F)cc23)CC1,28.9,4.9,-0.2,354.9*[fluorescence artefact?],65.7*[fluorescence artefact?]
Nc1ccc(O)c(-c2nc3ccccc3s2)c1,97.6*[fluorescence artefact?],7.2,-3.6,7.3,63.5*[fluorescence artefact?]
Nn1c(COc2ccccc2)nnc1SCC(=O)O,-1.6,-4.2,-0.7,251.7*[fluorescence artefact?],-2.9
O=C(NC(=S)NCc1ccccc1)C1CCCCC1,·,·,-2.1,·,·
Cn1nc(C(=O)NC2CCCCC2)c2ccccc2c1=O,-0.3,20.0,-2.2,118.6,-7.0
SMILES,ERa SRC1 inh,MRP resist rev,MRP1 act,ERa coact pot,ERb coact inh
COc1ccc(NC(=O)C2C(=O)NC3(C)CC2c2ccccc2O3)cc1 (centres undefined),-4.1,17.9,4.9*,115.0,-6.9
Brc1ccc2ncnc(Nc3ccc(N4CCOCC4)cc3)c2c1,59.3*[fluorescence artefact?],-29.1,-2.8,31.9,82.5*[fluorescence artefact?]
CC(=O)Nc1nc(C(F)(F)F)cs1,·,·,-1.0,·,·
Cc1cccc(-n2nnnc2SCC(=O)c2cc(C)n(Cc3ccco3)c2C)c1,88.7*[fluorescence artefact?],-16.3,0.8,49.3,46.8
CC1CCN(S(=O)(=O)c2ccc3c(c2)c(=O)c(C(=O)NCc2ccccc2Cl)cn3C)CC1,·,·,-3.2,·,·
CCCCOc1ccc(/C=C/C(=O)Nc2ccc([N+](=O)[O-])cc2C)cc1,·,·,5.8*,·,·
O=C(CCCCl)NC1=NN(c2ccccc2)C(=O)C1,·,·,7.3*,·,·
COC(=O)c1ccc2c(=O)n(CC3CCCO3)c(SCC(=O)Nc3ccccc3Cl)nc2c1 (centres undefined),56.6*,-0.6,-2.9,81.1,15.5
CCc1nnc(NC(=O)c2ccncc2)s1,5.1,3.8,1.4,104.1,3.0
